Where “and” joins values, the source holds several entries; their conditions need not be identical. Identical values can stand only once. Screen size: about 5,500 compounds; about 2,000 (36%) were called active. About 18% were inconclusive and are not listed. No stated cut-off is given here; in the data, active means normalized growth mostly below about 0.91 (no sharp cut-off); inconclusive means no clear call, values can overlap the other calls; inactive means mostly above about 0.92. This is one part of the list.
Test: chemical genetic growth profiling, strain panel (AID 1159580);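 further: tested at 20 µM; growth read once vehicle control cultures reached saturation at 30 °C; 1 = growth at the plate median or of vehicle wells; lower values mean less growth of the strain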
Details: S. cerevisiae deletion strains, growth OD

Measured: normalized growth

COc1ccc(C(=O)CC(=O)O)c2c1C=CC(C)(C)O2
inactive: locus YAL021C, strain ccr4, active compounds read low 1 | locus YAL026C, strain drs2, active compounds read low 1 | locus YAL030W, strain snc1, active compounds read low 0.992 | locus YBL061C, strain skt5, active compounds read low 0.999 | locus YBR009C, strain hhf1, active compounds read low 1.01 | locus YBR021W, strain FUR4, active compounds read low 0.986 | locus YBR023C, strain chs3, active compounds read low 1.01 | locus YBR171W, strain sec66, active compounds read low 0.986 | locus YBR229C, strain ROT2, active compounds read low 0.983 | locus YBR231C, strain swc5, active compounds read low 0.987 | locus YBR279W, strain paf1, active compounds read low 1.01 | locus YCL011C, strain gbp2, active compounds read low 1.01 | locus YCL016C, strain dcc1, active compounds read low 1.02 | locus YCL029C, strain bik1, active compounds read low 0.997 | locus YCL061C, strain MRC1, active compounds read low 1 | locus YCL069W, strain vba3, active compounds read low 1.01 | locus YCR088W, strain abp1, active compounds read low 0.995 | locus YDL005C, strain med2, active compounds read low 0.983 | locus YDL035C, strain GPR1, active compounds read low 1.02 | locus YDL040C, strain nat1, active compounds read low 1 | locus YDL074C, strain BRE1, active compounds read low 1 | locus YDL101C, strain DUN1, active compounds read low 1.01 | locus YDL185W, strain tfp1, active compounds read low 0.988 | locus YDL192W, strain arf1, active compounds read low 0.996 | locus YDR001C, strain nth1, active compounds read low 0.995 | locus YDR069C, strain doa4, active compounds read low 0.984 | locus YDR101C, strain arx1, active compounds read low 0.995 | locus YDR137W, strain rgp1, active compounds read low 1.03 | locus YDR150W, strain NUM1, active compounds read low 0.999 | locus YDR159W, strain sac3, active compounds read low 0.956 | locus YDR162C, strain NBP2, active compounds read low 1.06 | locus YDR195W, strain ref2 0.962 | locus YDR297W, strain sur2, active compounds read low 0.997 | locus YDR318W, strain mcm21, active compounds read low 0.997 | locus YDR334W, strain swr1, active compounds read low 0.997 | locus YDR335W, strain msn5, active compounds read low 1.01 | locus YDR388W, active compounds read low 1.01 | locus YDR392W, strain spt3, active compounds read low 0.96 | locus YDR502C, strain sam2, active compounds read low 1.02 | locus YEL003W, strain gim4, active compounds read low 0.999 | locus YEL037C, strain rad23, active compounds read low 0.999 | locus YEL061C, strain CIN8, active compounds read low 0.998 | locus YER015W, strain faa2, active compounds read low 1.01 | locus YER016W, strain bim1, active compounds read low 0.99 | locus YER110C, active compounds read low 0.977 | locus YER111C, strain swi4, active compounds read low 1 | locus YER155C, strain BEM2 (second series), active compounds read low 0.99 | locus YER155C, strain BEM2, active compounds read low 0.983 | locus YER167W, strain BCK2, active compounds read low 0.993 | locus YFR010W, strain ubp6, active compounds read low 0.994 | locus YGL078C, strain dbp3, active compounds read low 0.994 | locus YGL086W, strain mad1, active compounds read low 0.99 | locus YGL167C, strain pmr1, active compounds read low 0.994 | locus YGL173C, strain kem1, active compounds read low 0.99 | locus YGL227W, strain vid30, active compounds read low 0.981 | locus YGL240W, strain doc1, active compounds read low 1.02 | locus YGL248W, strain PDE1, active compounds read low 1 | locus YGL253W, strain hxk2, active compounds read low 1 | locus YGR078C, strain PAC10, active compounds read low 1.03 | locus YGR135W, strain pre9, active compounds read low 0.992 | locus YGR252W, strain gcn5, active compounds read low 0.979 | locus YHR013C, strain ard1, active compounds read low 1.02 | locus YHR027C, strain rpn1, active compounds read low 0.982 | locus YHR030C, strain SLT2, active compounds read low 0.997 | locus YHR079C, strain IRE1 (second series), active compounds read low 0.991 | locus YHR079C, strain IRE1, active compounds read low 0.987 | locus YHR094C, strain hxt1, active compounds read low 1 | locus YHR129C, strain ARP1, active compounds read low 0.998 | locus YHR142W, strain chs7, active compounds read low 1 | locus YHR200W, strain rpn10, active compounds read low 0.987 | locus YIL066C, strain RNR3, active compounds read low 1.02 | locus YIL073C, strain SPO22, active compounds read low 1.04 | locus YIL125W, strain kgd1, active compounds read low 1.01 | locus YIR030C, strain dcg1, active compounds read low 0.993 | locus YJL092W, strain hpr5, active compounds read low 1 | locus YJL095W, strain BCK1 (second series), active compounds read low 0.99 | locus YJL095W, strain BCK1, active compounds read low 1.05 and 1.08 | locus YJL115W, strain asf1, active compounds read low 1 | locus YJL129C, strain trk1, active compounds read low 1 | locus YJL134W, strain LCB3, active compounds read low 0.995 | locus YJL154C, strain vps35, active compounds read low 0.996 | locus YJL164C, strain tpk1, active compounds read low 1.01 | locus YJL166W, strain qcr8, active compounds read low 1 | locus YJL168C, strain set2, active compounds read low 0.998 | locus YJL187C, strain SWE1 (second series), active compounds read low 1.02 | locus YJL187C, strain SWE1, active compounds read low 1.01 | locus YJR043C, strain POL32, active compounds read low 1.04 | locus YJR066W, strain TOR1, active compounds read low 0.949 | locus YJR075W, strain HOC1, active compounds read low 1.02 | locus YKL009W, strain mrt4, active compounds read low 1.03 | locus YKL068W, active compounds read low 0.992 | locus YKL085W, strain MDH1 (second series), active compounds read low 1 | locus YKL085W, strain MDH1, active compounds read low 1 | locus YKL160W, strain elf1, active compounds read low 1.01 | locus YKL190W, strain CNB1, active compounds read low 0.994 | locus YKR001C, strain vps1, active compounds read low 0.994 | locus YKR026C, strain gcn3, active compounds read low 0.995 | locus YKR091W, strain srl3, active compounds read low 0.997 | locus YLL001W, strain dnm1, active compounds read low 1.01 | locus YLL026W, active compounds read low 1 | locus YLL041C, strain sdh2, active compounds read low 1.01 | locus YLR027C, strain aat2, active compounds read low 1.01 | locus YLR039C, strain RIC1, active compounds read low 1.08 | locus YLR058C, strain SHM2, active compounds read low 0.996 | locus YLR102C, strain apc9, active compounds read low 0.992 | locus YLR113W, strain HOG1, active compounds read low 1.07 | locus YLR221C, strain rsa3, active compounds read low 0.99 | locus YLR258W, strain gsy2, active compounds read low 1 | locus YLR262C, strain YPT6 (second series), active compounds read low 1.03 | locus YLR262C, strain YPT6, active compounds read low 1.06 | locus YLR268W, strain sec22, active compounds read low 1.01 | locus YLR320W, strain mms22, active compounds read low 0.987 | locus YLR330W, strain CHS5, active compounds read low 0.995 | locus YLR342W, strain FKS1 (second series), active compounds read low 1 | locus YLR342W, strain FKS1, active compounds read low 0.999 | locus YLR357W, strain rsc2, active compounds read low 0.959 | locus YLR370C, strain arc18, active compounds read low 1.03 | locus YLR371W, strain rom2, active compounds read low 0.997 | locus YLR384C, strain iki3, active compounds read low 0.99 | locus YLR418C, strain cdc73, active compounds read low 0.998 | locus YML016C, strain PPZ1, active compounds read low 0.99 | locus YML032C, strain rad52, active compounds read low 1 | locus YML120C, strain ndi1, active compounds read low 1.01 | locus YML124C, strain tub3, active compounds read low 0.997 | locus YMR058W, strain fet3, active compounds read low 1.01 | locus YMR078C, strain ctf18, active compounds read low 0.977 | locus YMR125W, strain sto1, active compounds read low 0.994 | locus YMR129W, active compounds read low 1 | locus YMR205C, strain PFK2, active compounds read low 1.01 | locus YMR223W, strain ubp8, active compounds read low 1.01 | locus YMR231W, strain pep5, active compounds read low 0.994 | locus YMR263W, strain SAP30, active compounds read low 1.01 | locus YMR307W, strain GAS1, active compounds read low 0.939 | locus YNL067W, strain RPL9B, active compounds read low 1.04 | locus YNL071W, strain lat1, active compounds read low 1.01 | locus YNL153C, strain GIM3, active compounds read low 1.04 | locus YNL183C, strain NPR1, active compounds read low 0.995 | locus YNL209W, strain ssb2, active compounds read low 1.01 | locus YNL233W, strain BNI4, active compounds read low 1.03 | locus YNL248C, strain rpa49, active compounds read low 0.903 | locus YNL250W, strain rad50, active compounds read low 0.981 | locus YNL271C, strain bni1, active compounds read low 0.984 | locus YNL298W, strain CLA4, active compounds read low 0.979 | locus YNL307C, strain MCK1, active compounds read low 0.99 | locus YNL322C, strain KRE1 (second series), active compounds read low 1.01 | locus YNL322C, strain KRE1, active compounds read low 0.998 | locus YNR049C, strain mso1, active compounds read low 1.02 | locus YNR052C, strain pop2, active compounds read low 0.985 | locus YOL006C, strain TOP1, active compounds read low 1.11 | locus YOL012C, strain htz1 0.738 | locus YOL147C, strain pex11, active compounds read low 0.993 | locus YOR001W, strain rrp6, active compounds read low 0.971 | locus YOR061W, strain CKA2, active compounds read low 0.993 | locus YOR069W, strain VPS5, active compounds read low 0.989 | locus YOR070C, strain gyp1, active compounds read low 1 | locus YOR080W, strain dia2, active compounds read low 0.994 | locus YOR083W, strain WHI5, active compounds read low 1.01 | locus YOR106W, strain vam3, active compounds read low 1.03 | locus YOR136W, strain idh2, active compounds read low 0.985 | locus YOR144C, strain elg1, active compounds read low 0.999 | locus YOR184W, strain ser1, active compounds read low 1.03 | locus YOR231W, strain MKK1, active compounds read low 0.994 | locus YOR265W, strain rbl2, active compounds read low 1.02 | locus YOR270C, strain vph1, active compounds read low 0.995 | locus YOR290C, strain snf2, active compounds read low 0.997 | locus YOR316C, strain cot1, active compounds read low 0.996 | locus YPL051W, strain arl3, active compounds read low 1.01 | locus YPL078C, strain atp4, active compounds read low 1.03 | locus YPL106C, strain sse1, active compounds read low 0.987 | locus YPL240C, strain hsp82, active compounds read low 0.999 | locus YPL241C, strain CIN2, active compounds read low 0.996 | locus YPL256C, strain CLN2, active compounds read low 0.997 | locus YPR119W, strain clb2, active compounds read low 1 | locus YPR141C, strain kar3, active compounds read low 0.991 | locus YPR163C, strain tif3, active compounds read low 0.992 | locus YPR167C, strain met16, active compounds read low 0.995 | strain wtn01, active compounds read low 0.991
